{
  "source": "PubChem BioAssay (NCATS)",
  "note": "Results filed as inconclusive are left out. The source made the active and inactive calls. Calls follow the shape of the full dose curve.",
  "data": [
    {"target": "Thyroid hormone receptor beta (Homo sapiens) (UniProt P10828)", "sequence (P10828 whole entry, looked up)": "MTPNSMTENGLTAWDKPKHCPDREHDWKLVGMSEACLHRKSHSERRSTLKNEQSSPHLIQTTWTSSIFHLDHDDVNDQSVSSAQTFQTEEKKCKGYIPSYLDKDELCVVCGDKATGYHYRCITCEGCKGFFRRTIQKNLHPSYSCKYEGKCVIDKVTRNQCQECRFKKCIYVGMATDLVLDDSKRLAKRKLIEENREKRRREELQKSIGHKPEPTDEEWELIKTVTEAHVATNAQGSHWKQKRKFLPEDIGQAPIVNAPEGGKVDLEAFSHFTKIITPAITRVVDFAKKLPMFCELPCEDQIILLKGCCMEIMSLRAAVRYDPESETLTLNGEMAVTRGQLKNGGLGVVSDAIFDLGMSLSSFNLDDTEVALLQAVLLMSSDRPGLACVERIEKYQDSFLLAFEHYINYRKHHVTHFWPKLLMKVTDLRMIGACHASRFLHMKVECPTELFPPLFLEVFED", "assay": "qHTS assay for small molecule agonists of thyroid hormone receptor beta signaling (AID 588545)", "conditions": "TR-UAS-bla GripTite HEK 293, beta-lactamase ratio, agonist mode, 18 h, percent of T3 response, DMSO as zero; series mostly up to 76.7 µM", "text": "NIH Chemical Genomics Center [NCGC]\nU.S. Environmental Protection Agency [EPA]\nNational Institutes of Environmental Health Sciences [NIEHS]\nNational Toxicology Program [NTP]\nThyroid hormone receptor (TR) belongs to nuclear hormone receptor superfamily. There are two subtypes for TR: TR-alpha and TR-beta. TR-beta plays a major role in regulating plasma cholesterol levels and it mediates the biological activities of thyroid hormone. Screening environmental chemicals on TR-beta signaling will provide important information for the mechanism of compound action.\nNCGC Assay Protocol Summary\nUsing a beta-lactamase reporter-gene under control of the TR response element, a cell-based assay [GeneBLAzer TR-UAS-bla-GripTite assay developed by Invitrogen] was used to measure TR-beta signaling in agonist mode. TR-UAS-bla-GripTite HEK 293 cells were used with assay medium containing 2% charcoal/dextran FBS, 0.1 mM NEAA and 1 mM sodium pyruvate. The assay was performed in clear bottom black Greiner 1536-well plates. T3 was used as a positive control in the screen. Library compounds were measured for their ability to stimulate the reporter gene activity. Compounds were screened in a titration series in 1536-well format. The fluorescence intensity (405 nm excitation, 460/530 nm emission) was measured using an EnVision plate reader. Data was normalized relative to T3 control (10 nM, 100%), and DMSO only wells (basal, 0%). Concentration-response titration points for each compound were fitted to the Hill equation yielding concentrations of half-maximal stimulation (EC50) and maximal response (efficacy) values.\nqHTS protocol for TR-beta beta-lactamase assay in agonist mode\n[Step] [Parameter] [Value] [Description]\n1. Reagent; 6 uL; 2500 cells/well\n2. Incubation; 37 C for 4 hrs\n- Dose response; start 3.8 uM, 1:3 dilutions, duplicates in first column\n- Two columns of each 10 and 0.4 nM (finals) concentrations.\n5. Incubation; 37 C for 18 hrs\n6. Detection reagent; 1 uL of CCF4-dye\n7. Incubation; RT for 2 hrs\n8. Detection; Fluorescence; Envision plate reader", "values": [
      {"compound": "Cc1ccc([N+](=O)[O-])c(N)c1", "outcome": "inactive"},
      {"compound": "CCCCC(CC)CO", "note": "(stereo not given)", "outcome": "inactive"},
      {"compound": "Nc1c(Cl)cc(Cl)cc1Cl", "outcome": "inactive"},
      {"compound": "S=C([S-])NCCNC(=S)[S-].[Zn+2]", "outcome": "inactive"},
      {"compound": "Nc1cc(Cl)c(N)c(Cl)c1", "outcome": "inactive"},
      {"compound": "Cc1cccc(C(=O)O)c1", "outcome": "inactive"},
      {"compound": "COc1ccccc1[N+](=O)[O-]", "outcome": "inactive"},
      {"compound": "CC(=O)c1cc(C)oc1C", "outcome": "inactive"},
      {"compound": "Nc1cc([N+](=O)[O-])ccc1C(=O)O", "outcome": "inactive"},
      {"compound": "Clc1ccccn1", "outcome": "inactive"},
      {"compound": "CO[Si](CCCNCCC[Si](OC)(OC)OC)(OC)OC", "outcome": "inactive"},
      {"compound": "N#Cc1ccccc1", "outcome": "inactive"},
      {"compound": "C[C@@H]1O[C@@H](O[C@@H]2[C@@H](O)[C@H](OCCc3ccc(O)c(O)c3)O[C@H](CO[C@@H]3O[C@H](CO)[C@@H](O)[C@H](O)[C@H]3O)[C@H]2OC(=O)/C=C/c2ccc(O)c(O)c2)[C@H](O)[C@H](O)[C@H]1O", "outcome": "inactive"},
      {"compound": "Cc1ccc2oc(=O)ccc2c1", "outcome": "inactive"},
      {"compound": "CC(C)CO", "outcome": "inactive"},
      {"compound": "OC1CCCC1", "outcome": "inactive"},
      {"compound": "CC1(N)CCC(C(C)(C)N)CC1", "note": "(stereo not given)", "outcome": "inactive"},
      {"compound": "Nc1nc(CC(=O)O)cs1", "outcome": "inactive"},
      {"compound": "O=[N+]([O-])c1ccccc1CCO", "outcome": "inactive"},
      {"compound": "CCN(CC)c1cccc(O)c1", "outcome": "inactive"},
      {"compound": "CCCCCCCCCCCCOCC1CO1", "note": "(stereo not given)", "outcome": "inactive"},
      {"compound": "CC=O", "outcome": "inactive"},
      {"compound": "CCC(C)O", "note": "(stereo not given)", "outcome": "inactive"},
      {"compound": "C=CC(=O)NC(C)C", "outcome": "inactive"},
      {"compound": "Cc1c(N)cccc1[N+](=O)[O-]", "outcome": "inactive"},
      {"compound": "CC(N)CN", "note": "(stereo not given)", "outcome": "inactive"},
      {"compound": "C=Cc1ccccn1", "outcome": "inactive"},
      {"compound": "CCCCC=O", "outcome": "inactive"},
      {"compound": "Cc1ccc(Br)cc1", "outcome": "inactive"},
      {"compound": "C[C@@H]1CC2(OC[C@]3(C)O[C@H]23)O[C@H]2C[C@@]3(C)[C@@H]4CC[C@H]5C(C)(C)C(O[C@@H]6OC[C@@H](O)[C@H](O)[C@H]6O)CC[C@@]56C[C@@]46CC[C@]3(C)[C@@H]12", "note": "(stereo not given in full)", "outcome": "inactive"},
      {"compound": "CC(O)COC(C)(C)C", "note": "(stereo not given)", "outcome": "inactive"},
      {"compound": "CC(C)(O)CCC(C)(C)O", "outcome": "inactive"},
      {"compound": "CC(=O)c1cccc([N+](=O)[O-])c1", "outcome": "inactive"},
      {"compound": "CCCCCO", "outcome": "inactive"},
      {"compound": "CCC1CO1", "note": "(stereo not given)", "outcome": "inactive"},
      {"compound": "O=C(O)c1ccc(C(=O)O)cc1", "outcome": "inactive"},
      {"compound": "CC(=O)OCCC(C)C", "outcome": "inactive"},
      {"compound": "CCOC(=O)OCC", "outcome": "inactive"},
      {"compound": "Fc1ccccc1", "outcome": "inactive"},
      {"compound": "CCOc1ccccc1N", "outcome": "inactive"}
    ]}
  ]
}
